According to PubChem BioAssay (NCI):
Compounds without any hit were thinned out: in the full panel of roughly 83,000, 20% have a hit.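 Note: values are percent growth. 100 is the growth of untreated cells, values between 100 and 0 indicate rising inhibition; between -100 and 0 indicates cell death.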 Values without a mark were called inactive. Active and inactive are the calls of the source. How the source made its calls: active means growth percent below 10; inactive means the rest.

Legend:
Assay in all cases: NCI-60 one-dose screen, 48 h (100 = growth as untreated, 0 = no growth, -100 = all killed)
Details in all cases: 10 µM unless noted
SR leukemia = test system: SR leukemia
RPMI-8226 leukemia = test system: RPMI-8226 leukemia
OVCAR-8 ovarian = test system: OVCAR-8 ovarian
OVCAR-5 ovarian = test system: OVCAR-5 ovarian
OVCAR-4 ovarian = test system: OVCAR-4 ovarian
SK-OV-3 ovarian = test system: SK-OV-3 ovarian
OVCAR-3 ovarian = test system: OVCAR-3 ovarian
HS 578T breast = test system: HS 578T breast
NCI/ADR-RES ovarian = test system: NCI/ADR-RES ovarian
T-47D breast = test system: T-47D breast
BT-549 breast = test system: BT-549 breast
MDA-MB-435 melanoma = test system: MDA-MB-435 melanoma
SW-620 colon = test system: SW-620 colon
MCF7 breast = test system: MCF7 breast
HCT-116 colon = test system: HCT-116 colon
HCC-2998 colon = test system: HCC-2998 colon
KM12 colon = test system: KM12 colon
IGROV1 ovarian = test system: IGROV1 ovarian

SMILES | growth (SR leukemia) | growth (RPMI-8226 leukemia) | growth (OVCAR-8 ovarian) [%] | growth (OVCAR-5 ovarian) [%] | growth (OVCAR-4 ovarian) | growth (SK-OV-3 ovarian) [%] | growth (OVCAR-3 ovarian) | growth (HS 578T breast) [%] | growth (NCI/ADR-RES ovarian) | growth (T-47D breast) | growth (BT-549 breast) | growth (MDA-MB-435 melanoma) | growth (SW-620 colon) | growth (MCF7 breast) | growth (HCT-116 colon) | growth (HCC-2998 colon) [%] | growth (KM12 colon) [%] | growth (IGROV1 ovarian) [%]
C=C1C(=O)O[C@H]2[C@H]1CC/C(COC(=O)NCCc1c[nH]c3ccc(OC)cc13)=C\CC[C@@]1(C)O[C@@H]21 | 11.6% | -18.4% (active) | 20.4 | 51.8 | -13.1% (active) | 118 | -74.3% (active) | 79.9 | 83.5% | -35.3% (active) | -22.1% (active) | 14.7% | -56.2% (active) | 26.9% | -82.5% (active) | 75.1 | 63.1 | 
NC1[C@H](c2c[nH]c3ccccc23)c2c([nH]c3ccccc23)[C@H]1c1c[nH]c2ccccc12 (stereo not given in full) | 81.7% | 77.7% | 99.8 | 92.7 | 86.6% | 115 | 78.2% | 83.8 |  | 94.9% | 105% | 100% | 96.3% | 90.8% | 74.2% |  | 91 | 
Oc1c(Cl)cc(Cl)c(Cl)c1CNCCNCc1c(O)c(Cl)cc(Cl)c1Cl | 1.15% (active) | 18% | 11.3 | 54 | 22.6% | 22 | 19.1% | 57.7 | 4.33% (active) | 20.2% |  | 37.1% |  | 15.6% | 13.9% | 25.2 | 24 | 
CCOC(=O)C1=C(CCl)NC(=O)NC1c1ccc2c(c1)OCO2 (stereo not given) | 28% | 15.3% | 45.7 | 24.6 | 32.5% | 81.8 | 24.8% | 71.9 | 58.6% | 31.3% | 32.4% | 35.7% | 26.7% | 9.21% (active) | 8.65% (active) | 83.1 | 84.3 | 
COc1cc2nc(-c3ccc(Cl)cc3)cc(OCCCN3CCCC3)c2cc1OC | 14.5% | 20.2% | 56.2 | 52.6 | 58.2% | 75.5 | 74.4% | 68.6 | 47.3% | 32% | 37.3% | -7.23% (active) | 30.4% | 48.1% | 23.4% | 72.4 | 41.4 | 
CN1CCC(=C(c2ccccc2)c2ccccc2)C(c2ccccc2)C1 (stereo not given) | 96.5% | 103% | 99.3 | 90 | 104% | 115 |  |  | 83.4% | 93.7% | 97.1% | 102% | 92.9% | 86.7% | 71.3% | 88.7 | 97.3 | 81.7
COc1cc(/C(C)=C(\c2ccc(Cl)cc2)c2ccc(OCCN3CCCC3)cc2)ccc1F | -25.3% (active) | 14.7% | 69.1 | 74.8 | 51.8% | 108 |  | 70.5 | 69.9% | 55.1% | 79.1% | 51.3% | 43.2% | 26.5% |  | 57.4 | 36.7 | 40.4
COc1ccc(/C=C/c2nc(Nc3ccc(S(=O)(=O)NC(C)=O)cc3)c3ccccc3n2)cc1 | 53.9% | 76.9% | 76.2 | 72.5 | 79.4% | 90.2 | 95.5% | 82.8 | 85.9% | 67.7% | 86.8% | 63% | 68.2% | 46.7% | 47.4% | 82.1 | 57.8 | 
